Cardio protect = cardioprotection against H2O2-induced cell death, primary screen, uHTS, H9c2 cells, ATPLite luminescence | H9c2 cardiomyocytes, H2O2 injury protection, 2 h | protection from H2O2 cell death, % at 20 µM | hit rate 0.63% among 360,000 | AID 588492, 2011;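 active means compounds giving at least 50% protection of heart cells from peroxide-induced death in the single-dose screen, raw or plate-pattern-corrected value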;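 further: 0% = DMSO wells with peroxide and 100% = DMSO wells without peroxide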
V-ATPase pH = regulators of yeast V-ATPase proton pumping, primary screen, pHLuorin cytosolic pH fluorescence; S. cerevisiae; response, % at 10 µM; hit rate 0.37% among 350,000; AID 504577, 2011; in the data active means response mostly above about 7.3%, no sharp cut-off; inactive means mostly below about 5.4%; further: actives read high
CR mimetic SO = reduction of superoxide in aged yeast, primary screen, HTS | S. cerevisiae aged cells, superoxide DHE fluorescence; stronger effect = lower value | superoxide response (% of plate mean), % at 10 µM | hit rate 0.18% among 330,000 | AID 2690, 2010;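 active means superoxide response under a set limit, about three screen SD below normal, cut at about 65% in these data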;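 further: yeast aged for seven days with compound at 30 °C before DHE staining; 100% = average MFI of all compound-treated wells on the plate with controls excluded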
p-CIP stab down = p/CIP-EGFP fusion destabilizers, primary screen, fluorescence, F442A cells; hit rate 0.01% among 290,000; decrease of EGFP signal, % at 10 µM; 16 h;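 active means EGFP signal decrease of at least 30% at 10 µM or well 3 SD below plate mean, unless failing retest; inactive means the rest, including hits failing retest or dose response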
Target sequence (Q05BA5 1-1403): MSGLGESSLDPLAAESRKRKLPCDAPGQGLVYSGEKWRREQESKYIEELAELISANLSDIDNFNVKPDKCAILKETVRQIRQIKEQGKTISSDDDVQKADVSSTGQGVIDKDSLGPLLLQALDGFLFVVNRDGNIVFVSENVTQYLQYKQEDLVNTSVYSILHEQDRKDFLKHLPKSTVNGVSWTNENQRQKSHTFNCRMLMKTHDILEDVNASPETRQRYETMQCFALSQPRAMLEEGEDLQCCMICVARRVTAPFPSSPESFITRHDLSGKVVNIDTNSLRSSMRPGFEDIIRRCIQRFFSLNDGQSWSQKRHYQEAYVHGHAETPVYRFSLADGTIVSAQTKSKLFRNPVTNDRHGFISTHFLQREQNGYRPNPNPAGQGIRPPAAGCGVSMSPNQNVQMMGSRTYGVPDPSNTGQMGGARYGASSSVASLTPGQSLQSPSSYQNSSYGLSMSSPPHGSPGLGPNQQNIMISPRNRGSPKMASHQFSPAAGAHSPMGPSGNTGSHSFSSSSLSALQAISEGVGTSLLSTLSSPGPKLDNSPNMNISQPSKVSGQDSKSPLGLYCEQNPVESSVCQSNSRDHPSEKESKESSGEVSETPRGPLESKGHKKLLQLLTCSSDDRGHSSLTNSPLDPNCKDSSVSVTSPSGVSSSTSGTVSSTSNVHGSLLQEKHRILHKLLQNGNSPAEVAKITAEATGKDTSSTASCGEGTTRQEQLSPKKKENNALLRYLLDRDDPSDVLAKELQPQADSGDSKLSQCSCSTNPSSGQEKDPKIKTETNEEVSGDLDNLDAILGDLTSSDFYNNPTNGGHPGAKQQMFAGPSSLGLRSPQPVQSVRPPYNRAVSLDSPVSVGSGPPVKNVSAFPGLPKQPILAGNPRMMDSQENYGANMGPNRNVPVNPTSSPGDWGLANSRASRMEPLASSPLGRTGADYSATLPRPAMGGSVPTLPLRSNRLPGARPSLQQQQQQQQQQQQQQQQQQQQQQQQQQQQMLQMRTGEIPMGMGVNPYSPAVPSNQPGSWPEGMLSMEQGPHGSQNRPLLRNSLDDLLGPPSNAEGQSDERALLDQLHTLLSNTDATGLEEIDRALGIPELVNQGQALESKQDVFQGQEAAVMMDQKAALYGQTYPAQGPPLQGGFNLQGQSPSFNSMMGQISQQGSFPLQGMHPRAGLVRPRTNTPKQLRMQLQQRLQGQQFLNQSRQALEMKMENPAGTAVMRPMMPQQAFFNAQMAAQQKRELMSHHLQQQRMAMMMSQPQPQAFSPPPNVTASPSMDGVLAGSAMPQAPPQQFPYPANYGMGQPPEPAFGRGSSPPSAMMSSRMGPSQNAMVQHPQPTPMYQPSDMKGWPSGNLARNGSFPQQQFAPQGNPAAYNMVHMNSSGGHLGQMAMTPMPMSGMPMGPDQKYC
HSV replic up = enhancers of HSV replication in host cells, fold increase, host cell viability | HSV replication augmentation in cells | maximum fold increase | hit rate 0.005% among 220,000 | AID 1956, 2009; in the data active means maximum fold increase above about 1.5; tested in PC3 cells
MIN6 prolif = inducers of MIN6 beta-cell proliferation, primary screen, ATP luminescence, uHTS. MIN6 cells proliferation, ATPlite luminescence, 48 h; cells starved in 0.2% serum; 100% = growth in 10% serum. proliferation, % at 10 µM. hit rate 0.29% among 330,000. AID 2380, 2010;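 active means compounds whose signal lies at least 3.5 SD above the mean of all wells on their plate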;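 further: 0% = DMSO-treated cells in low-serum medium and 100% = 10% serum control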
* marks the source's active call; other numbers are inactive results; i = inactive; . = no result given. Rows were chosen to be rich in hits. Some 1.4% of all compounds tested hit in one or more screens of this group.

SMILES | Cardio protect | V-ATPase pH | CR mimetic SO | p-CIP stab down | HSV replic up | MIN6 prolif
CCc1nn(CCCC(=O)NC2CCCCC2C)c(=O)c2cc3occc3n12 (configuration not stated) | 0 | 1 | . | . | . | .
COC(CNC(=O)CCc1c(C)nc2c(-c3ccccc3)c(C)nn2c1C)OC | 8 | 1 | 97 | -9 | . | -2
COC(=O)[C@@]12CCCCN1[C@H](c1ccc(-c3cc(C(C)=O)cs3)cc1)[C@H]1C(=O)N(C)C(=O)[C@H]12 | 56* | -1 | 101 | . | . | -6
CCCCn1c(NC(=O)c2ccccc2)nc2ccccc21 | 81* | 0 | 108 | 4 | i | -4
CCOC(=O)c1ccccc1NC(=O)CSc1nccn1C | -9 | -1 | 106 | -1 | i | 7
CCOc1cc(C2C(C(=O)c3ccc(C)cc3)=C(C(=O)OC)Nc3nnnn32)ccc1O (configuration not stated) | 10 | 1 | 103 | 8 | 2.1* | -2
COc1ccc(CCn2c(=O)c3cccnc3n(Cc3ccc([N+](=O)[O-])cc3)c2=O)cc1OC | 56* | -1 | . | 6 | i | .
O=C(COc1ccccc1[N+](=O)[O-])NCCC1=CCCCC1 | 5 | -2 | 97 | 1 | i | -1
CCC(=O)N=c1sc2c(OC)ccc(OC)c2n1C | -4 | 5 | 109 | . | i | -2
COc1ccc(N(C(=O)c2cccnc2)S(=O)(=O)c2cccs2)cc1 | 54* | -2 | 98 | -5 | i | -1
COc1cc(NC(=O)c2cccc3c(-c4cnn(C)c4)coc23)cc(OC)c1OC | 64* | . | . | . | . | .
Cc1cccc(NC(=S)NNC(=O)c2csc3c2CCC(C)C3)c1 (configuration not stated) | 3 | -2 | 96 | 0 | i | -3
O=C1NC[C@H](c2ccccc2)OC(=O)[C@H](Cc2ccc(F)cc2)CC/C=C/C[C@H]1CC(=O)N(CCO)Cc1ccccc1 | 52* | 3 | 110 | . | . | -5
CCOC(=O)N1CCN(c2c(NCCCN3CCCCCC3)c(=O)c2=O)CC1 | 13 | 0 | 96 | 1 | i | -5
CCCCN(C)CCNS(=O)(=O)c1ccc2c(c1)n(C)c(=O)c(=O)n2C | 17 | 18* | 86 | 14 | i | -4
CC(C)(C)n1cc(S(=O)(=O)c2ccccc2)[nH]c1=O | 0 | 3 | 104 | 6 | i | -4
S=C(NCCCN1CCOCC1)Nc1cccc(-c2nnc3n2CCCCC3)c1 | 16 | -1 | 109 | 5 | i | 0
O=C(c1ccc(N2C(=O)c3ccccc3C2=O)cc1)N1CCN(S(=O)(=O)c2ccccc2F)CC1 | 1 | 2 | . | . | . | .
COc1ccccc1NC(=O)C1=C(C)N(c2ccccc2)C(=S)NC1c1cccc(C(F)(F)F)c1 (configuration not stated) | 30 | 5 | 112 | -4 | i | -5
CCOc1cc(/C=C2\SC(=O)N=C2N)ccc1O | 13 | -1 | 100 | 2 | i | 0.0*
COc1cc(C(=O)Nc2nc(-c3cccs3)cs2)cc(OC)c1OC | 81* | 0 | 106 | 4 | i | -4
CCCCN(Cc1ccc(C(=O)N[C@H](C(=O)O)C(C)C)cc1)C(=O)C(c1ccccc1)c1ccccc1 | -2 | -1 | 97 | . | . | 0
Cc1nnc(NC(=O)CCn2cnc3ccccc3c2=O)s1 | 0 | -1 | 101 | -12 | i | 1
Cc1cccc(C)c1OCC(=O)NNC(=S)NC(=O)C1CC1 | 27 | 0 | 105 | 2 | . | -3
CN(C)N(Cc1ccccc1)C(=O)C(O)(c1ccccc1)c1ccccc1 | 60* | 3 | 104 | -18 | . | 3
O=C(Cn1cnc([N+](=O)[O-])n1)N/N=C/c1ccccc1O | 64* | -2 | 114 | -10 | i | -6
O=C(CN1CCN(Cc2cccc(F)c2)CC1)Nc1ccccc1F | 5 | 0 | 108 | -11 | . | 1
COc1cc(/C=C(\C#N)C(=O)Nc2ccccc2F)ccc1OCCN1CCOCC1 | 67* | 3 | 102 | -5 | . | -3
COc1ccc(CC(=O)OCC(=O)NCCc2ccccc2)cc1OC | -3 | 0 | 103 | 0 | i | 0
O=C1NC[C@H](c2ccccc2)OC(=O)[C@@H](Cc2ccc(F)cc2)CC/C=C/C[C@H]1CC(=O)N(CCO)Cc1ccccc1 | 86* | -2 | 85 | . | . | -6
